Test results reported in the supplement of paper PMC11417369.
± gives the standard deviation of the averaged measurements. In all, about 25,000 sequences were measured (“ln(normalized median fluorescence intensity)”: median about 7.9, highest 2% from about 11 on). Shown is part of a subset that was picked to be rich in the highest values.

What follows are sequences tested on PfAP2-I AP2 domain 3 (GST-tagged) (assay: gcPBM binding intensity (ln(normalized median fluorescence intensity)); higher = stronger DNA binding).
How it was run: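 Binding intensity is the highest Masliner-normalised natural-log median intensity over replicate spots in either probe orientation. To obtain it, GST-tagged P. falciparum DNA-binding domains made in E. coli were incubated for 1 h on an Agilent 4 × 180k array of primer-extended double-stranded 36-bp intergenic genomic probes plus negative controls. Detection used Alexa488 anti-GST antibody with scanning at 488 nm.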

Row | Sequence | gcPBM binding intensity (ln)
1 | AAGAAAATATAAAATGCACACTATAAATTGTATATA [CACACA_site7928] | 8.73 ± 0.014
2 | GAAAATATAAAAAAAAGTACATTTTCTCTAAATATA [XGTACX_site2441] | 7.57 ± 0.35
3 | AATATATTTTTTTTTTGTACATATTGTAAAATAATA [XGTACX_site6805] | 7.83 ± 0.22
4 | TAATGCAACATTTATGTGCACATAAATATTTTTTAA | 9.815 ± 0.064
5 | ATTTAATGTATTTTGCGTACGAATTATTTTATTTCA [XGTACX_site7331] | 7.93 ± 0.49
6 | TACATATTGATATATACACACAAAAAAATAAATTCT [CACACA_site6198] | 7.61 ± 0.54
7 | TATATATATTAGTGTGCACACTTTTTATTTTTATCC [CACACA_site8506] | 9.33 ± 0.4
8 | TATAATATTTGGTGCACACAAATTAACAACTGTTTA [CACACA_site3742] | 11.1 ± 0.39
9 | AAATGAAATAAAATCATATATTTATAATTATTATAA [TGCATGCA_negctrl_site612] | 7.27 ± 0.41
10 | ATATATATATATGTTTATTTATTTGAACGATTGTGG [CACACA_negctrl_site828] | 9.4 ± 0.56
11 | TAGGTCCTCATTTTATGTACATAAAGAAATATGATT [XGTACX_site4138] | 7.86 ± 0.36
12 | ATTGTGCACTTATATGCACACATTTTAGTTTTTTTT [CACACA_site2028] | 11.4 ± 0.69
13 | AAAAAAAATATACATACATGCATACATAAGTTTCTA [TGCATGCA_site998] | 7.55 ± 0.73
14 | AAAAAGAACAGAAACACACAAATAAAATAAAATTGT [CACACA_site6921] | 7.72 ± 0.61
15 | ATATATCAAGGGAGTGAATGTTATGCATATGAATAT [TGCATGCA_negctrl_site573] | 7.82 ± 0.83
16 | ATAAATTATATTCAAGTGCATGTAACTTATTATTAT | 8.29 ± 0.32
17 | TGTAGAAATGGGTGCACACACATATAAAATCTATAT [CACACA_site7224] | 10.4 ± 0.59
18 | TGCATTATTTACAAGGTGCGTTACAAATGTGTAACA [GTGCAC_site9442] | 11.3 ± 0.88
19 | TTTTTTTCATAAGAAGCACACAAAAAATGATAGAGA [CACACA_site8401] | 8.29 ± 0.4
20 | ATTATTATTATATTTTGTACATATGTAACAATATAT [XGTACX_site5780] | 7.83 ± 0.47
21 | TTTTTTTTTATAAATACACACGTACGGGTGCATAAC [CACACA_site8444] | 10.9 ± 0.73
22 | AATATAACTTTTTGCACACTTAATTTTTTTTTTTAA [CACACA_site3365] | 9.79 ± 0.11
23 | TTTTTTTTTTTTTTTGTGCACAATATAATTTTTAAT [GTGCAC_site9747] | 10.9 ± 0.52
24 | GCTATTAATTTATAAGCACACAATATAAATATATAT [CACACA_site2251] | 8.46 ± 0.057

Row | Sequence | gcPBM binding intensity (ln)
25 | TGTGCCCAAAATTATGCACACACCTAAAATTAATTT [CACACA_site2914] | 10.3 ± 0.4
26 | TTAGAAAAATTATATATACACACTTATATTTATATA [CACACA_site2821] | 7.28 ± 0.4
27 | ATTTTCATGATAAAGGTGCAATTATTTTTATAAGAA | 10.9 ± 0.53
28 | TTTACTTTTTTTTCTTGTACTCATACATACTATCAT [XGTACX_site4919] | 7.84 ± 0.83
29 | TATCATTTTTTTAAAACACACATAATAATATAAATA [CACACA_site2845] | 7.82 ± 0.31
30 | TAATATACATATATATGTACATATATATATATATAT [XGTACX_site2684] | 9.09 ± 0.47
31 | TTAGTAAATACATTTGCACACATTATTTTTTAACAT [CACACA_site5448] | 9.36 ± 0.11
32 | GATAGACACGTGCACACATGCAATACTTTATTCAGT [TGCATGCA_site778] | 10.1 ± 0.32
33 | ATATAAGAATAAATAGTGCAAAATAAATGATTATTT | 10.7 ± 0.33
34 | TTTTTTCTTTTCAAGGTGCTTTATAAGAAAAAGGGA [GTGCAC_site9858] | 11.1 ± 0.89
35 | TGTATGTTATATACAACACACAAAAAAAAACAAGTT [CACACA_site301] | 7.62 ± 0.7
36 | AAAAAAAGTTGATACTGTACTCGTGCATTATGAATA [XGTACX_site5558] | 11.3 ± 0.57
37 | ATAATGAACAAAGTAGTGCACTTTCCTTATCTTTTC | 11.4 ± 0.26
38 | TATAAGTTGATATATACACACATATATAAATATGTA [CACACA_site7526] | 7.4 ± 0.4
39 | AAAAAATTAAATAATTACAAAAAAATAAAATAAAAA [GTGCAC_negctrl_site638] | 7.5 ± 0.59
40 | AATAAATAAATAAGTACACACATATAAATATAAATA [CACACA_site6271] | 7.91 ± 0.25
41 | TTAAACTTGTTTTGGATGCACTATATAATTCATTTT [GTGCAC_site9549] | 9.45 ± 0.15
42 | TTAATTTATTTATGCACACATATATAATTACCCATA [CACACA_site682] | 10.2 ± 0.67
43 | TGGTTATTTATCTTTATTATAAATATTTACAAATAA [CACACA_negctrl_site1773] | 7.61 ± 0.38
44 | AATGGGTTACACATATGTACATAAAATATAAAAAAT [XGTACX_site3440] | 8.06 ± 0.73
45 | ATTATATATATTTATGCACACAAAATATATTATATA [CACACA_site9244] | 9.78 ± 0.3
46 | TTTTTATAGAATTTAACACACATTTCATATAAAAAA [CACACA_site7453] | 7.86 ± 0.47
47 | TGTGTTCATATATGCACACGCATATATATTATTGTT [CACACA_site3822] | 9.1 ± 0.25
48 | TTTTATAAATACACACGTACGTGTGCATAACGTTTT [XGTACX_site3199] | 9.465 ± 0.092

Row | Sequence | gcPBM binding intensity (ln)
49 | TTGTTCTTTTGAAAGGTGCAAAAGAAAAATAATTAA | 11.1 ± 0.54
50 | AGCAAAACAAAAAAATTAAAATTAACATATAATCAT [GTGCAC_negctrl_site393] | 7.38 ± 0.62
51 | TTAAAAAATATATGCGTGCACTAATATTTCATATGC | 11.5 ± 0.2
52 | ATTTTTTTTTTTTTATGTACATATAGGTGCAAATCA [XGTACX_site6748] | 11.3 ± 1
53 | AACATTTCCTTTCTGTGTACATATAAACCCATCTAT [XGTACX_site2071] | 8.13 ± 0.64
54 | TAGATATATAAATACACACACATACACAAAAAAAAA [CACACA_site7652] | 8.21 ± 0.45
55 | AGACAATATCTTATTTGTACATATGTATTCCTCATA [XGTACX_site5757] | 7.88 ± 0.63
56 | TTTTTGTTACCTATTGTGCACTTCATATAAATTAAA | 11.3 ± 0.35
57 | CAATTTATTATATATGTGCACATATAATTTTACAAA | 9.59 ± 0.24
58 | CAATATTATTATATTTGTACACATGCGTATTTTTTA [XGTACX_site4154] | 7.74 ± 0.47
59 | TAAATGCACATATACACACACCCAATTTTAAGTTTT [CACACA_site7428] | 9.31 ± 0.3
60 | AACATTTATATAAAAGAACACACATATAAAATATTA [CACACA_site9199] | 7.62 ± 0.61
61 | AATATAATATAATGCACACATAAAACAAAAAAAAAA [CACACA_site3012] | 11 ± 0.86
62 | AACTCATAGGAGTGTGCACACAAAAAATTAAAAAAA [CACACA_site8996] | 9.52 ± 0.42
63 | ATTTTCTTTTCCATAGTGCAATATAATTATCCATCA [GTGCAC_site9547] | 11.3 ± 0.39
64 | TTTATACAAACAACTTTATATTAATGTTTAACGGAG [GTGCAC_negctrl_site396] | 7.6 ± 0.42
65 | AATATTCAATATAAAGTGCATTATTGTGGACCTAAT | 11.3 ± 0.65
66 | TATTAATGATAAGAATATTTTATATGATACATGCAT [CACACA_negctrl_site923] | 7.46 ± 0.68
67 | ATATGTACGCAAGGTGCACACTGGTGCATTAAAAAA [CACACA_site1801] | 12.1 ± 0.21
68 | TTTCCAATTAGTTTTGCATGTTGAAAAAATGTTGGA [TGCATGCA_site1035] | 7.71 ± 0.52
69 | TATCATTTATATATGTGTACTTATTTATTTATTTAT [XGTACX_site7961] | 7.96 ± 0.28
70 | TGAACTCAACAAAGGGTGCATAACAAAAATAGACGT | 11.4 ± 0.23
71 | AAAAATAGGAACCAATATCCAACGTGACTTTATAAT [CACACA_negctrl_site1011] | 7.68 ± 0.81
72 | GGTTATATATTTTTTGCACACCAAAAAAGAGAATAT [CACACA_site2731] | 9.56 ± 0.14

Row | Sequence | gcPBM binding intensity (ln)
73 | TTTCAAAAAAATAGCTATATTTATATTAATGCACGA [TGCATGCA_negctrl_site63] | 11.9 ± 0.45
74 | ATCAAAATGTTAAAGATACACACCTAACAAACACAA [CACACA_site955] | 7.96 ± 0.19
75 | AATAACAAAATATTAACACACATAACATATTATAAA [CACACA_site2803] | 7.55 ± 0.47
76 | AGGTAAAAATGGTAAGTGCATTAATGATAAAAAATG | 11.1 ± 0.18
77 | TTTTTAATCAGAAATATTTATTAAAGAATTTTATAG [GTGCAC_negctrl_site725] | 7.32 ± 0.34
78 | AAAAATTAACAAAAGGTGCAATTTATTTATTAACGG | 10.3 ± 0.5
79 | TGTAATTGTTTAAAGGGTACATATATCAGATGTCTT [XGTACX_site5877] | 7.62 ± 0.54
80 | TTACGCGCTTATTACACACACATACAAATAAGGATT [CACACA_site3486] | 8.06 ± 0.47
81 | TTTATAAAAAGCATAACACACACATGTCAATATATA [CACACA_site8286] | 7.71 ± 0.52
82 | TTTTGTACAAAAATAATGCACACTATATCAAGTTTT [CACACA_site3595] | 11 ± 0.51
83 | AATATTTTTTTATAAACACACATATATATAAATATA [CACACA_site3524] | 7.89 ± 0.33
84 | TTTATTTTATCATTTGCACACGCACCCCCACATAAA [CACACA_site8007] | 10.4 ± 0.26
85 | AATCAATTAATATTAGCATAAAATTTTATTATTTTG [XGTACX_negctrl_site479] | 7.46 ± 0.71
86 | ACATATAATAAAATAGTGCATTGTTAGTTTTATATA | 10.4 ± 0.42
87 | TGAATATTTCTATATACACACATATAAATATAAATA [CACACA_site7593] | 7.55 ± 0.31
88 | AATTTTTTTCTCCAAGTGCATTAGAACATTAACGTA [GTGCAC_site9413] | 10.9 ± 0.53
89 | ATATATATATATATATGTACATATTATTATTTTGAT [XGTACX_site4752] | 9.22 ± 0.49
90 | CGTTGTAGGGAATGTAGTACAGTTATTATTTTATTA [XGTACX_site2429] | 7.88 ± 0.24
91 | TAATATATTATAAACACATGCACATTAATAATAACT [TGCATGCA_site708] | 8.08 ± 0.58
92 | TAAAAAATAAAATACACACACATATTTATATTTATA [CACACA_site6737] | 7.41 ± 0.4
93 | TATGTTTACATATACGTGCACATGAATGTATACATT [GTGCAC_site9894] | 10.7 ± 0.29
94 | CTACCTTTAATATATACACACACATAAAAAAAATAT [CACACA_site8548] | 8.05 ± 0.28
